# Assay outcomes (PubChem)
# Pf growth 96h – Primary qHTS for delayed death inhibitors of the malarial parasite plastid, 96 hour incubation | Potency, µM (top dose mostly 28.7 µM), without a hit: top-dose activity change, negative = inhibition, hits mostly inhibitors | P. falciparum luciferase reporter growth, 96 h | AID 504834, 2011 | 6.9% of 320,000 active; further: potency means the concentration at half of the fitted maximal effect; on the % scale 0 is the no-effect control and ±100 the full control effect
#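 Infected RBCs, 2% Hct / 0.05% parasitemia final; luciferase-reporter P. falciparum; cpd 96 h, 37 C, 5% CO2; luciferase detection reagent; luminescence.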
# Shiga inhibitor – A qHTS for Small Molecule Inhibitors of Shiga Toxin | Vero cells, Shiga toxin protein synthesis inhibition reporter | inhibition, % at 38.7 µM | 9.2% of 290,000 active | AID 2315, 2010; in the data active means inhibition mostly above about 28%, no sharp cut-off; inactive means mostly below about 43%; further: 0% is about no effect
# Pf growth 48h – Primary qHTS for delayed death inhibitors of the malarial parasite plastid, 48 hour incubation | P. falciparum luciferase growth in erythrocytes, 48 h | Potency, µM (series often up to 28.7 µM), without a hit: top-dose activity change, negative = inhibition, actives largely listed as inhibitors | 5.9% of 310,000 active; further: potency means the concentration at half of the fitted maximal effect; on the % scale 0 is the no-effect control and ±100 the full control effect
#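 In quantitative HTS format, infected erythrocytes bearing luciferase-reporter parasites were treated for a single generation at 37 C. Luminescence after adding detection reagent served as the growth measure.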
# HCMV inh – qHTS Assay for inhibitors of the human cytomegalovirus (HCMV) | HFF cells, HCMV-luciferase reporter, 72 h; hits give low values | activity change, negative = inhibition, % at 57.5 µM | 4.5% of 410,000 active | AID 1259415, 2018; in the data active means activity change below about -60%; inconclusive means no clear call, values can overlap the other calls; inactive means above about -39%; further: on the % scale 0 is the no-effect control and ±100 the full control effect
#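 Two compound doses tested in HFFs infected with HCMV-luciferase, MOI 1 PFU/cell, 72 h at 37C. Lysate luminescence read with OneGlo; data normalized against buffer-only and 10uM Salinomycin inhibitor controls.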
# Cycloheximide cs – Cycloheximide Counterscreen for Small Molecule Inhibitors of Shiga Toxin. cell reporter, cycloheximide protein synthesis inhibition counterscreen. max response, %. 12% of 300,000 active. AID 2314, 2010; in the data active means max response mostly above about 13%, no sharp cut-off; inactive means mostly below about 14%; further: read at 38.3 µM for the half of the compounds with a filed dose; 0% is about no effect
# Starred values were filed as active, the others as inactive; i = inactive; ? = inconclusive; . = not tested or not shown. Hits are enriched below; roughly 20% of the tested compounds scored in any of these assays. Unless noted, the call rests on the fitted dose curve; in most records, active means well fitted inhibition curve with a large enough effect; inconclusive means small, poorly fitted or top-dose-only effect, or another doubt; inactive means no such curve, though single readings can be large or run the other way.
SMILES,Pf growth 96h,Shiga inhibitor,Pf growth 48h,HCMV inh,Cycloheximide cs
CC(Oc1ccc(C(C)(C)C)cc1)C(=O)NCC(c1ccco1)N1CCCC1 (centres undefined),?,.,?,-4,.
O=C(NC1CCCCC1)C(c1ccc(O)cc1)N(CC1CCCO1)C(=O)C1COc2ccccc2O1 (centres undefined),7.4µM*,-12,.,-39,-2
CCOCCc1nn2c(=O)cc(COC(=O)c3ccc(NC(=O)c4ccc(F)cc4)cc3)nc2s1,.,.,.,12,.
O=C(Nc1ccc(N2CCOCC2)c(Cl)c1)c1ccc2c(c1)OCCO2,-5%,8,?,-61*,-2
O=C(CCN1CCCCO1)N1CCCC(Nc2ccc(F)cc2)C1 (centres undefined),12µM*,-5,-15%,30,0
COc1cccc(N2CCN(CC(=O)c3c[nH]c4ccc(OC)cc34)CC2C)c1 (centres undefined),?,10,12µM*,36,6
Cc1cccc(-c2noc(-c3ccccc3NC(=O)C3CC(=O)N(c4ccccc4C)C3)n2)c1 (centres undefined),.,.,.,45,.
Cc1ccc(C(C(=O)NCc2ccco2)N(Cc2ccco2)C(=O)CNC(=O)c2ccco2)cc1 (centres undefined),6.6µM*,4,-5%,-25,6
O=C(/C=C/c1ccccc1Cl)Nc1ccc(Cl)cn1,-19%,48*,222%,-31,23
CC(=O)NC(=S)Nc1ccc(NC(=O)c2cccnc2Cl)cc1,-4%,47,?,32,25*
CN1C[C@H](C(=O)N[C@]2(C)O[C@@]3(O)[C@@H]4CCCN4C(=O)[C@H](Cc4ccccc4)N3C2=O)CC2c3cccc4[nH]cc(c34)C[C@H]21 (some centres undefined),1.3µM*,.,1.9µM*,-19,.
O=C1c2ccccc2C(=O)c2cc(S(=O)(=O)Nc3ccccc3)ccc21,-15%,-12,0%,-38,2
COc1ccc(-c2nc3ccccc3c(=O)n2CCOc2cccc(C)c2C)cc1,-19%,-6,6%,-15,4
CCOC(=O)C1CCCN(C(=O)c2cc3ccc(OC)cc3[nH]2)C1 (centres undefined),110%,36,101%,33,23*
C/C(=N\Nc1ccc(C)c(Cl)c1)c1ccncc1,?,39,?,121,30*
COc1cccc(C2CC(c3cccc(Br)c3)n3ncnc3N2)c1 (centres undefined),12µM*,-9,-5%,0,-2
O=C(NCCc1ccc(F)cc1)c1cccc(NC(=O)c2ccccc2)c1,?,44,-12%,-8,23*
O=C(c1coc2ccc(O)cc12)C1CC1,8.3µM*,58*,40%,-9,25*
COc1ccc(-n2nc(C(=O)NCC(=O)N3CCN(Cc4ccccc4)CC3)c3ccccc3c2=O)cc1OC,1µM*,-8,?,-14,-4
O=C1C=C(N2CCOCC2)CCC1,.,.,.,-26,.
O=C(COc1ccc(Cl)cc1Cl)N1CCCN(C(=O)COc2ccc(Cl)cc2Cl)CC1,?,-15,.,-16,-5
Cc1ccccc1Nc1nc(N)nc(CSc2ccc(F)cc2)n1,299%,112*,i,32,48*
O=C(Cc1ccc2ccccc2c1)NC(Cc1ccccc1)C(=O)O (centres undefined),.,.,.,16,.
CCOc1ccc(C(NC(C)=O)c2ccc(OC)c(OC)c2)cc1 (centres undefined),1.5µM*,-16,-6%,8,7
Cc1nn(C)c2c1c(-c1ccccc1)cc(=O)n2Cc1ccccc1C#N,.,.,.,2,.
SMILES,Pf growth 96h,Shiga inhibitor,Pf growth 48h,HCMV inh,Cycloheximide cs
O=C(COc1ccc(S(=O)(=O)N2CCOCC2)cc1)N1CCCCCC1,15%,20,?,-85*,-1
CCc1sc(Nc2cccc(C)c2C)nc1-c1cc2cccc(OC)c2oc1=O,.,.,.,9,.
COc1cccc(CC(=O)Nc2c(C(=O)N3CCN(c4ccccc4)CC3)oc3ccccc23)c1,.,.,.,-10,.
CCn1c(=O)c(C(=O)NCc2ccccc2)c(O)c2ccccc21,112%,-2,?,-2,-2
CCOc1cccc(C=NCCc2ccc(OC)c(OC)c2)c1O,?,-4,-4%,13,-2
CC(C)CCNC(=O)c1ccc(OC2CCN(S(=O)(=O)N(C)C)CC2)cc1,-28%,43,-24%,?,40*
O=C(NC(=S)Nc1ccc(N2CCCCC2)cc1)c1ccco1,14%,92*,144%,55,39*
O=C(CCCc1c[nH]c2ccccc12)NCCc1c[nH]c2ccccc12,?,-4,?,74,-3
CC1CCC(NCC(O)c2ccccc2)CC1 (centres undefined),6.6µM*,-7,.,-36,-3
CC1=C(C(=O)OCc2ccccc2)C(c2ccc(C)o2)C2=C(CCCC2=O)N1 (centres undefined),85%,-6,12µM*,-10,-2
Cc1ccc(/C=N/NC(=O)c2ccco2)cc1,245%,37*,150%,13,45*
O=C(NCc1ccccc1)c1ccc(NC(=O)c2ccco2)cc1,46%,6,9%,50,-4
COc1ccc(C)cc1S(=O)(=O)N(CC(=O)N1CCCC1)c1ccc(C)cc1,.,.,.,-38,.
COc1cccc(OCc2cc(C(=O)NCCc3cccc(C)n3)no2)c1,?,9,2%,79,11
CCCCCc1cc(=O)oc2c(C(CCN3CCCCC3)c3ccc4c(c3)OCO4)c(OC)cc(OC)c12 (centres undefined),4.7µM*,-7,10µM*,-80*,-6
COC(=O)c1cn(C(=O)c2cc(Br)ccc2Cl)c2ccccc12,68%,-5,?,-7,-4
Cc1ccc(-c2nn(-c3ccccc3)cc2CO)cc1,20%,144*,86%,-8,42*
C[N+]1=CC2=c3c1c(O)c1c(c3=NCC2)C2(C=C(Br)C(=O)C(Br)=C2)CCN1,.,.,.,-102*,.
COc1cc(C(=S)N2CCOCC2)cc(OC)c1OS(=O)(=O)c1ccc(NC(C)=O)cc1,13µM*,-16,0%,3,-4
O=C1CN(C(=O)COc2ccccc2F)c2ccccc2N1,?,15,-7%,-9,-6
COc1ccc(S(=O)(=O)N2CC=C(c3ccccc3)CC2)cc1OC,.,.,.,31,.
CN1CCN(C(=S)NC(=O)/C=C/c2cccs2)CC1,3%,5,-31%,39,22*
CCN(Cc1ccccc1)C(=O)COc1ccccc1,8.3µM*,.,16%,63,1
Clc1ccc(C(c2ccccc2Cl)C(Cl)Cl)cc1 (centres undefined),?,.,10µM*,?,.
COc1ccc(-n2nc(C(=O)NCC(=O)NC(C)C)c3ccccc3c2=O)c(OC)c1,20%,-5,15%,-17,-3
COc1ccc(NC(=O)CN(c2ccc([N+](=O)[O-])cc2)S(=O)(=O)c2ccccc2)c(OC)c1,?,-6,-5%,2,-1
